Drawing on PubChem BioAssay AID652180 (National Center for Advancing Translational Sciences (NCATS), 2013), this text covers Potency for 40 molecules.

SMILES strings stand for the structures. Inconclusive results are not listed. Where a call stands in place of a potency, no number is given. The source made the active and inactive calls. Calls follow the shape of the dose curve; as a rule, active = well fitted inhibition curve with a large enough effect; inconclusive = small, poorly fitted or top-dose-only effect; inactive = no such curve, though single readings can be large or run the other way.

The nature of this assay: qHTS Assay for Lipid Storage Modulators: 3T3L1 Assay against Probe and Analogs. Conditions: 3T3-L1 lipid droplets, BODIPY imaging, oleic acid, 18-24 h; series mostly up to 46.1 µM. The source says: Storing lipids as a reservoir for energy or the anabolism of elementary metabolites is a common feature of probably all cells and is conserved from bacteria to humans. The universal cellular lipid storage organelle is the so-called lipid storage droplet (LD). Although ubiquitous, LDs share a simple structure composed of a hydrophobic core that harbors the storage lipids, which is shielded by a droplet-specific phospholipid monolayer to which proteins are attached. The current model of LD biogenesis involves an incorporation of the lipid core into the membrane leaflets of the endoplasmic reticulum (ER) followed by a subsequent budding-like maturation of a LD, which ultimately pinches off. Once released, LD volume can increase by localized lipogenesis or fusion of existing droplets. Storage lipids are re-mobilized enzymatically by lipase activity. Lipase regulation in the adipocyte is heavily studied and involves multiple components including catecholamine signaling, the LD-associated proteins Perilipin and comparative gene identification-58 (CGI-58) and at least two lipases named hormone sensitive lipase (HSL) and adipocyte triglyceride lipase (ATGL). LD regulation outside of the adipocyte is poorly understood and only few components are known. However, there is an urgent need to learn more about ectopic fat depots as mislocalized storage of lipids, for example in the liver or muscle, is an eminent health problem associated with insulin resistance or the metabolic syndrome. We developed a laser-scanning cytometer assay to enable 1,536-well screening and combined the results of the small molecules screen with an RNAi database based on lipid storage. In this assay we tested analogs of the probe against a mammalian cell line (3T3L1), to see if these small molecules could disrupt lipid storage. NIH Molecular Libraries Probe Production Centers Network [MLPCN] NIH Chemical Genomics Center [NCGC] MLPCN Grant: MH085686 Assay Submitter (PI): Mathias Beller, Max-Planck-Institut fur Biophysikalische Chemie
3T3L1 cells were obtained from ATCC (CL-173). 4 uL of cells at 1.25 X 105 cell/mL were dispensed into 1536 well Poly-D-Lysine coated black with clear bottom imaging plates (Corning, #7356) to obtain 500 cells/well, and cultured at 37 °C, 95% humidity, and 5% CO2 overnight. The culture medium used was OPTI-MEM containing 5% fetal bovine serum (FBS). Triacsin C (Sigma-Aldrich T-4540), an inhibitor of long-chain fatty acyl CoA synthetase that blocks synthesis of triglycerides, was used as a positive control for lipid under-storage. A total of 23 nL of compounds dissolved in DMSO at different concentrations were transferred to the assay plates using a Kalypsys 1536-pin tool, the final DMSO concentration was 0.46%. One microliter of oleic acid at 400 uM (Calbiochem, #4954) was added to induce lipid droplet formation in the cells, and the plates were lidded. After 18-24 hours of incubation at 37 °C, 95% humidity, and 5% CO2, cells were fixed (8 % paraformaldehyde in PBS, 30 min, room temperature), washed three times with PBS, then stained for lipid droplet and nucleus using 4uL of PBS solution containing BODIPY lipid dye 493/503 (1:2000 dilution, Life Technologies, #3922) and Hoechst 33342 (1:1000, Life Technologies, #H3570) with Washer dispenser EL406(Biotek). Images were acquired using InCell 2000 (GE). Number of cells, number of lipids and sizes of lipids were analysis using GE Investigator software.
On the technique in general: Quantitative high-throughput screening tests each substance at several concentrations.
As for `CCOc1ccc(CCNC(=O)c2cc3sccc3n2CCN2CCN(C)CC2)cc1OCC`, the Potency is 1320 nM (active).

In the case of `CCOc1ccc(CCNC(C)=O)cc1OCC`, the Potency result was “inactive”. For `Cc1cccc(-c2ccc3ncnc(NCc4cccc(F)c4)c3c2)c1` the value was “inactive”. As for `CCOC(=O)C1CCN(C(=O)C(C)(C)NC(=O)Nc2ccc(CN3CCOCC3)cc2)CC1`, the entry is “inactive”; as for `O=C(NC1CCCc2c1cnn2-c1ccc(F)cc1F)c1cnccn1` (stereo not given), “inactive”.

Turning to `O=C(O)c1cccc(-c2noc(-c3ccccc3F)n2)c1`, the Potency is 2640 nM (active). For `CCOc1ccc(CCNC(=O)c2cc3sccc3[nH]2)cc1OCC` the value was 4690 nM (active); for `CCOc1ccc(CCNC(=O)c2cc3sccc3n2C)cc1OCC`, “inactive”.

As for `CCOC(=O)C1CCN(C(=O)C(C)(C)NC(=O)Nc2ccc3sccc3c2)CC1`, the Potency result is “inactive”. As for `CCOC(=O)C1CCN(C(=O)C(C)(C)NC(=O)Nc2ccc([N+](=O)[O-])cc2)CC1`, the entry is “inactive”. For `Cc1cc2c(cc1C1(c3ccc(C(=O)O)cc3)CC1)C(C)(C)CCC2(C)C` the value was “inactive”; for `O=C(Nc1cccc2nn(-c3ccc(F)cc3)cc12)c1ccccn1`, “inactive”; for `C[C@@H](NCCCc1cccc(C(F)(F)F)c1)c1cccc2ccccc12`, “inactive”. For `O=C(O)CCc1ccc(NCc2cccc(Oc3ccccc3)c2)cc1` the value was “inactive”; for `O=C(NC1CCCc2c1cnn2-c1ccc(F)cc1F)c1cnon1` (stereo not given), “inactive”; for `CC1=C(C(=O)NC2CCCc3c2cnn3-c2ccc(F)cc2F)OCCO1` (stereo not given), “inactive”. On to `O=C(NC1CCCc2c1cnn2-c1ccc(F)cc1F)c1cccc(=O)[nH]1` (stereo not given), for which the Potency entry is “inactive”. As for `CCOc1ccc(CCNC(=O)C2=C(C)OCCO2)cc1OCC`, the entry is “inactive”; as for `CCOC(=O)C1CCN(C(=O)C(C)(C)NC(=O)Nc2ccc3c(c2)CCC3)CC1`, “inactive”. For `O=C(NC1CCCc2c1cnn2-c1ccc(F)cc1F)c1ccc(C(=O)c2ccccc2)cc1` (stereo not given) the value was “inactive”; for `O=C(NC1CCCc2c1cnn2-c1ccc(F)cc1F)c1ccncc1` (stereo not given), “inactive”.

Consider `O=C(NCCc1ccc(O)c(O)c1)c1cc2sccc2n1Cc1ccccc1`, for which the Potency entry is “inactive”. For `CN(C)CC(=O)NC1CCCc2c1cnn2-c1ccc(F)cc1F` (stereo not given) the value was “inactive”. For `O=C(Cc1ccccc1)NC1CCCc2c1cnn2-c1ccc(F)cc1F` (stereo not given) the value was “inactive”; for `CN(C)Cc1ccc(-c2nc3cccc4c3n2CCNC4=O)cc1`, “inactive”. As for `CC(C)(C)OC(=O)NCCOCCOCCOc1ccc(-n2ncc3c2CCCC3NC(=O)c2ccccn2)cc1` (stereo not given), the entry is “inactive”; as for `O=C(NC1CCCc2c1cnn2-c1ccc(F)cc1F)C1CCCCC1` (stereo not given), “inactive”.

With `CCOC(=O)C1CCN(C(=O)C(C)(C)NC(=O)Nc2ccc(F)c(F)c2)CC1`, the Potency result is “inactive”. `Cc1cc(SCc2sc(-c3ccc(C(F)(F)F)cc3)nc2C)ccc1OCC(=O)O`: the Potency entry is “inactive”. Take `O=C(NC1CCCc2c1cnn2-c1cccc(O)c1)c1ccccn1` (stereo not given): the Potency result was “inactive”. For `CCOc1ccc(CCNC(=O)c2cc3sccc3n2CC=C(C)C)cc1OCC` the value was 833 nM (active); for `O=C(Nc1cccc2c1cnn2-c1ccc(F)cc1)c1ccccn1`, “inactive”; for `CCOc1ccc(CCNC(=O)c2cc3sccc3n2Cc2ccccc2)c(F)c1OCC`, 526 nM (active). As for `CCOc1cc(CCNC(=O)c2cc3sccc3n2Cc2ccccc2)cc(F)c1OCC`, the figure is 52.6 nM (active); as for `O=C(c1cc2sccc2n1Cc1ccccc1)N(CCc1ccc(O)c(O)c1)Cc1ccccc1`, “inactive”. For the molecule `O=C(NCCc1ccc2c(c1)OCO2)c1cc2sccc2[nH]1`, the Potency entry was “inactive”. For `O=C(NC1CCCc2c1cnn2-c1ccc(F)cc1F)c1cccs1` (stereo not given) the value was “inactive”; for `O=C(NC1CCCc2c1cnn2-c1ccc(O)cc1)c1ccccn1` (stereo not given), “inactive”; for `CCOc1ccc(CCNC(=O)c2ccc(N3N=C(C)CC3=O)cc2)cc1OCC`, “inactive”.

On to `COc1ccc(-n2ncc3c2CCCC3NC(=O)c2ccccn2)cc1` (stereo not given), for which the Potency entry is “inactive”.
